In PubChem BioAssay AID1159580 (chemical genetic matrix, 2015):
Several values for one entry are separate records, joined by “and”; a condition that tells them apart may be missing. Equal values may be shown once. Hit rate of the full screen: of about 5,500 compounds, about 2,000 (36%) were called active. Not shown: some 18% with an inconclusive outcome. No stated cut-off is given here; in the data, active means normalized growth mostly below about 0.91 (no sharp cut-off); inconclusive means no clear call, values can overlap the other calls; inactive means mostly above about 0.92. The list shows a part of the results.

Assay: chemical genetic growth profiling, strain panel (AID 1159580);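 further: tested at 20 µM; growth read once vehicle control cultures reached saturation at 30 °C; 1 = growth at the plate median or of vehicle wells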
Conditions: S. cerevisiae deletion strains, growth OD

Measured: normalized growth

C=C1C(=O)O[C@@H]2C[C@@]3(C)CCC[C@H](C)C3=C[C@H]12
inactive: locus YAL013W, strain DEP1, stronger effect = lower value 0.933 | locus YBR021W, strain FUR4, stronger effect = lower value 1.05 | locus YBR229C, strain ROT2, stronger effect = lower value 0.943 | locus YCL029C, strain bik1, stronger effect = lower value 0.949 | locus YDL005C, strain med2, stronger effect = lower value 0.937 | locus YDL035C, strain GPR1, stronger effect = lower value 0.895 | locus YDL185W, strain tfp1, stronger effect = lower value 0.94 | locus YDR101C, strain arx1, stronger effect = lower value 0.945 | locus YDR150W, strain NUM1, stronger effect = lower value 0.925 | locus YER111C, strain swi4, stronger effect = lower value 0.911 | locus YER167W, strain BCK2, stronger effect = lower value 0.906 | locus YGL078C, strain dbp3, stronger effect = lower value 0.981 | locus YGR252W, strain gcn5, stronger effect = lower value 0.864 | locus YHR030C, strain SLT2, stronger effect = lower value 0.927 and 1.01 | locus YHR079C, strain IRE1 (second series), stronger effect = lower value 0.936 | locus YHR079C, strain IRE1, stronger effect = lower value 0.986 | locus YHR094C, strain hxt1, stronger effect = lower value 0.942 | locus YIL073C, strain SPO22, stronger effect = lower value 0.717 | locus YIL125W, strain kgd1, stronger effect = lower value 0.953 | locus YJL134W, strain LCB3, stronger effect = lower value 0.934 | locus YJL154C, strain vps35, stronger effect = lower value 0.921 | locus YJL168C, strain set2, stronger effect = lower value 0.951 | locus YJL187C, strain SWE1 (second series), stronger effect = lower value 0.875
0.753 (active) and 1.01 (inactive): locus YJL095W, strain BCK1, stronger effect = lower value
active: locus YAL021C, strain ccr4, stronger effect = lower value 0.849 | locus YAL026C, strain drs2, stronger effect = lower value 0.718 | locus YAL030W, strain snc1, stronger effect = lower value 0.882 | locus YBL061C, strain skt5, stronger effect = lower value 0.901 | locus YBR009C, strain hhf1, stronger effect = lower value 0.733 | locus YBR023C, strain chs3, stronger effect = lower value 0.886 | locus YBR171W, strain sec66, stronger effect = lower value 0.837 | locus YBR231C, strain swc5, stronger effect = lower value 0.572 | locus YBR279W, strain paf1, stronger effect = lower value 0.88 | locus YCL011C, strain gbp2, stronger effect = lower value 0.822 | locus YCL016C, strain dcc1, stronger effect = lower value 0.849 | locus YCL061C, strain MRC1, stronger effect = lower value 0.881 | locus YCL069W, strain vba3, stronger effect = lower value 0.876 | locus YCR088W, strain abp1, stronger effect = lower value 0.896 | locus YDL040C, strain nat1, stronger effect = lower value 0.899 | locus YDL074C, strain BRE1, stronger effect = lower value 0.72 | locus YDL101C, strain DUN1, stronger effect = lower value 0.85 | locus YDL134C, strain PPH21, stronger effect = lower value 0.848 | locus YDL192W, strain arf1, stronger effect = lower value 0.758 | locus YDR001C, strain nth1, stronger effect = lower value 0.897 | locus YDR069C, strain doa4, stronger effect = lower value 0.779 | locus YDR137W, strain rgp1, stronger effect = lower value 0.267 | locus YDR159W, strain sac3, stronger effect = lower value 0.71 | locus YDR162C, strain NBP2, stronger effect = lower value 0.699 | locus YDR195W, strain ref2 1.16 [resistant] | locus YDR297W, strain sur2, stronger effect = lower value 0.855 | locus YDR318W, strain mcm21, stronger effect = lower value 0.814 | locus YDR334W, strain swr1, stronger effect = lower value 0.442 | locus YDR335W, strain msn5, stronger effect = lower value 0.875 | locus YDR388W, stronger effect = lower value 0.869 | locus YDR392W, strain spt3, stronger effect = lower value 0.127 | locus YDR502C, strain sam2, stronger effect = lower value 0.833 | locus YEL003W, strain gim4, stronger effect = lower value 0.715 | locus YEL037C, strain rad23, stronger effect = lower value 0.907 | locus YEL061C, strain CIN8 (second series), stronger effect = lower value 0.88 | locus YEL061C, strain CIN8, stronger effect = lower value 0.916 | locus YER015W, strain faa2, stronger effect = lower value 0.855 | locus YER016W, strain bim1, stronger effect = lower value 0.911 | locus YER110C, stronger effect = lower value 0.836 | locus YER155C, strain BEM2 (second series), stronger effect = lower value 0.585 | locus YER155C, strain BEM2, stronger effect = lower value 0.71 | locus YFR010W, strain ubp6, stronger effect = lower value 0.862 | locus YGL086W, strain mad1, stronger effect = lower value 0.89 | locus YGL167C, strain pmr1, stronger effect = lower value 0.848 | locus YGL173C, strain kem1, stronger effect = lower value 0.888 | locus YGL227W, strain vid30, stronger effect = lower value 0.912 | locus YGL240W, strain doc1, stronger effect = lower value 0.599 | locus YGL248W, strain PDE1, stronger effect = lower value 0.799 | locus YGL253W, strain hxk2, stronger effect = lower value 0.742 | locus YGR135W, strain pre9, stronger effect = lower value 0.801 | locus YHR013C, strain ard1, stronger effect = lower value 0.616 | locus YHR027C, strain rpn1, stronger effect = lower value 0.874 | locus YHR129C, strain ARP1, stronger effect = lower value 0.852 | locus YHR142W, strain chs7, stronger effect = lower value 0.787 | locus YHR200W, strain rpn10, stronger effect = lower value 0.876 | locus YIL066C, strain RNR3, stronger effect = lower value 0.756 | locus YIR030C, strain dcg1, stronger effect = lower value 0.903 | locus YJL092W, strain hpr5, stronger effect = lower value 0.904 | locus YJL095W, strain BCK1 (second series), stronger effect = lower value 0.894 | locus YJL115W, strain asf1, stronger effect = lower value 0.88 | locus YJL129C, strain trk1, stronger effect = lower value 0.76 | locus YJL164C, strain tpk1, stronger effect = lower value 0.809 | locus YJL166W, strain qcr8, stronger effect = lower value 0.654 | locus YJL187C, strain SWE1, stronger effect = lower value 0.903
